The record followed here is the supplement of paper PMC11417369.

± gives the standard deviation of the averaged measurements. The full ranking holds about 25,000 sequences; the median of “ln(normalized median fluorescence intensity)” is about 7.9, and the highest 2% start at about 11. The sample as a whole holds a higher share of the highest values than the screen did.

For this assay, the system named is PfAP2-I AP2 domain 3 (GST-tagged). The assay is described as follows: gcPBM binding intensity (ln(normalized median fluorescence intensity)); higher = stronger DNA binding. A digest of the protocol:
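Alexa488 anti-GST antibody, scanned at 488 nm, detected GST-tagged P. falciparum DNA-binding domains that had been expressed in E. coli and incubated for 1 h on an Agilent 4 × 180k array. The array carried primer-extended double-stranded 36-bp intergenic genomic probes and negative controls. Binding intensity is the highest Masliner-normalised natural-log median intensity across replicate spots of either orientation of each probe.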
Consider “ACATAAATATATGACACACACACATATTATATATAT [CACACA_site3065]”, for which the “gcPBM binding intensity (ln)” value worked out at 8.36 ± 0.52.
As to “GTAATTAAAATATATACACACAAAGGCTATTAAATA [CACACA_site1011]”, the “gcPBM binding intensity (ln)” value stood at 7.68 ± 0.52.
Take “TTATTAAATTCATAAGTGCATTTATGATTAATTTTT [GTGCAC_site9749]”: the “gcPBM binding intensity (ln)” value turned out to be 9.86.
Consider “TGTGCACATAATTAGTGTACATTTTTTATTTAGACA [XGTACX_site317]”, for which the “gcPBM binding intensity (ln)” value came to 10.3 ± 0.88.
Next, “TATGTGTGCAAAAACTGTACACATTAAAGGTATATA [XGTACX_site7627]”: 9.32 ± 0.28; “GCAAGGTCCACACTGGTGCATTAAAAATAAAATATA [GTGCAC_site9956]”: 11.6 ± 0.41; AATATTCAATATAAAGTGCATTATTGTGGACCTAAT: 11.3 ± 0.65.
With “AGTAGCAAATATTAAGTGCATATTATATAATGTGTA [GTGCAC_site9546]”, the “gcPBM binding intensity (ln)” value worked out at 9.04 ± 0.16.
As for “AAAAATGAATTATTTTGTACATATATATATATATAT [XGTACX_site3410]”, the “gcPBM binding intensity (ln)” value turned out to be 9.48 ± 0.54.
Next, “TTTTTCTATAAAAAATGTACATATTTTATGAAGGAA [XGTACX_site821]”: 7.96 ± 0.5; “AATCATAAACATTATGCACACAAAAATAAAAAAAAA [CACACA_site8289]”: 9.81 ± 0.11.
Consider ATTAATAATCGAAAGGTGCACTTTGATTTGATAACA, for which the “gcPBM binding intensity (ln)” value worked out at 11.2 ± 0.3.
For the sequence “TCTTTTTTCATATTTTCACACATGTCTTTATATTTA [CACACA_site6025]”, the “gcPBM binding intensity (ln)” value stood at 8.28 ± 0.65.
Next, TATTTCACTTTTTGTCTGCACTAAAATTTTATGGTA: 9.46 ± 0.32.
Next, “TATTTTAAAGAGAAAACATGCATTATATAGAACATT [TGCATGCA_site328]”: 7.93 ± 1.
Next, TATTATTATTTTATGGTGCAAAAAAAAAAAAAAAAA: 10.9 ± 0.61; “TTGTATTTCCTTAGGAGTACACATAAATAAGTAAAT [XGTACX_site6677]”: 8.22 ± 0.092.
Consider “AATTTTTAGAAGAACACACACATATATATTATGACC [CACACA_site246]”, for which the “gcPBM binding intensity (ln)” value was 7.75 ± 0.65.
Consider “AAAAGGAAAATACTAGCACACAATATATAATAAACA [CACACA_site285]”, for which the “gcPBM binding intensity (ln)” value is 7.99 ± 0.49.
Turning to “ATATATCATAATAAAAGTACTTATATATTTTATATA [XGTACX_site560]”, the “gcPBM binding intensity (ln)” value turned out to be 7.59 ± 0.33.
For “TATATTAACAAAATGGTGCAATAATTTCTATATTAT [GTGCAC_site9857]”, the “gcPBM binding intensity (ln)” value amounted to 11.3 ± 0.61.
Next, “GTCAATATTTAGATATGTACTAAGGAGTGCTATATA [XGTACX_site222]”: 10.2 ± 0.55.
Next, ACACCTATAAATTAAGTGCATTTTTTTTGATGTTAT: 9.45 ± 0.46; “TAATTAAATATTTCAGTGCATTATTTTATGATCCAT [GTGCAC_site9456]”: 11.2 ± 0.76; “ATCCTCTTTACAATATGTACATAAATATATATTTAT [XGTACX_site8001]”: 8.47 ± 0.43.
As to “AATATAACTTTTTGCACACTTAATTTTTTTTTTTAA [CACACA_site3365]”, the “gcPBM binding intensity (ln)” value amounted to 9.79 ± 0.11.
Turning to “AAATAAATACATAATACATGCATATTTAATATATAG [TGCATGCA_site135]”, the “gcPBM binding intensity (ln)” value came to 7.93 ± 0.25.
Next, “CACAAAATAAATTAAACACACAACATCATAGATGTA [CACACA_site4619]”: 7.21 ± 0.54.
Next, “ATATTATAATTGAAGGTGCAAAATGTAATATAGATA [GTGCAC_site9661]”: 10.9 ± 0.49; ATACTATTTAAATGGGTGCTAAAAATAACAAAAATT: 9.65 ± 0.085.
With “GCTGAAAGGATAAAGGTGCATATTTTTTAAAAAATT [GTGCAC_site9487]”, the “gcPBM binding intensity (ln)” value was 10.4 ± 0.28.
Next, “CTATTTAAAATATGAACACACATTATTTGTTTTAGA [CACACA_site2713]”: 7.42 ± 0.43.
Next, GTTTATTTATTTTATGTGCACATATAACAAAAAAAA: 10.36 ± 0.028; TATATATATATATAAGTGCATATAAAAATCGTTCGT: 10.3 ± 0.11; “ATATATTGCACTTTTTGTACATAATGAAAAATTTTT [XGTACX_site8223]”: 11.5 ± 1.
As for “TTACGCGCTTATTACACACACATACAAATAAGGATT [CACACA_site3486]”, the “gcPBM binding intensity (ln)” value came out at 8.06 ± 0.47.
Next, “TATGTATTAATGAGAACATGCAAAATAATAAACAAT [TGCATGCA_site362]”: 8.45 ± 0.59; TTTATTTATGTGTGGGTGCATATACGTATGATGTAT: 11 ± 0.72; “TCTTATTTAAAAATAGCACACATTATATATATATAT [CACACA_site8916]”: 9.44 ± 0.26.
Next, “ATATCTTATAATACGGTGCACTTGACATGAACAACT [GTGCAC_site9987]”: 10.7 ± 0.3.
Next, “TAATAAATCAAATGCACACACACAAAAAAAAAAAAA [CACACA_site161]”: 9.24 ± 0.38.
As to TATGGGTTTATATAGGTGCAATATATGTATATATAA, the “gcPBM binding intensity (ln)” value was 11.2 ± 0.59.
TTTTTAATTTTGTGGGTGCTTTCGTGTTATTATATA: the “gcPBM binding intensity (ln)” value turned out to be 9.415 ± 0.021.
Next, TAATTAATTTATTAGTTGCACTGTACCATTAGAGTA: 9 ± 0.11.
In the case of “TAAATTAATACCTATGCACACATTTTTTTTTTTAAA [CACACA_site1238]”, the “gcPBM binding intensity (ln)” value was 8.32 ± 0.47.
As for “TTTTTTTTTTTTGGTGCATGCACATTTTGTTTTTTT [TGCATGCA_site570]”, the “gcPBM binding intensity (ln)” value was 9.85 ± 0.014.
Next, “ATATATATTTTTTAAACACACACATAAATATTTGTG [CACACA_site8936]”: 7.97 ± 0.38; TAATAAATGTTATTAGTGCATAATAGATAATATATT: 10.8 ± 0.64; “TGTTTTATTTTATTAGTGCATTTTTATTTATAATAG [GTGCAC_site9453]”: 9.77 ± 0.2.
Next, AAACAAAGGGAACATGTGCACTTACAAAAAAAAAGA: 9.78 ± 0.28; “ATAACAAAAAAAAAGGTGCTACAAAATGAATAAAAA [GTGCAC_site9659]”: 9.12 ± 0.3; “TTTTTTTTTTTTTTGTGTACATATAATGCACATTAT [XGTACX_site6505]”: 11.1 ± 0.93.
Next, “AATAAGTAACAAAATACACACATATAGGTAATTATA [CACACA_site6949]”: 7.62 ± 0.59; “TTTATAGTTTTTAATAGTACACATATTTTTAAGTAT [XGTACX_site5498]”: 7.89 ± 0.2; TATAAATTAAAATGTGTGCACTAAATTGAAATAGAA: 11.5 ± 0.53.
Consider “ATATATTTTTAAAAAAATTAAGAATTTTACATCTCC [CACACA_negctrl_site1450]”, for which the “gcPBM binding intensity (ln)” value was found to be 7.59 ± 0.65.
In the case of ACCAATAAATATTTGGTGCATACATATATATATATA, the “gcPBM binding intensity (ln)” value turned out to be 10.31 ± 0.064.
Next, “TTTTTTTTTTTTTTCTGTACTTAAAAAGGGGGAGAA [XGTACX_site3799]”: 8.79 ± 0.7; “GTATTTAGATGATTAACACACATATGTGTATTAATA [CACACA_site6733]”: 7.92 ± 0.41; “TATAATAGTTCATAGGTGCAATATAATAAATTTATA [GTGCAC_site9573]”: 11.2 ± 0.47.
As for “CCCCCCGTGTTATATACACACATAATCAAATAAAAT [CACACA_site4111]”, the “gcPBM binding intensity (ln)” value turned out to be 10.9 ± 0.4.
Next, TAAACGTTAGTATGTGTGCACATTAGTAATTTAAAA: 9.65 ± 0.3; “TAGTTCTTTTAATTTAGTATTATACAATATTGGAAA [CACACA_negctrl_site521]”: 7.49 ± 0.47.
